In PubChem BioAssay AID588683 (Broad Institute, 2011):
Measured potencies and affinities stand elsewhere. Calls of active or inactive are those of the source. How the calls were made is not given here.

Biological target: Kelch-like ECH-associated protein 1 (Homo sapiens) + Nuclear factor erythroid 2-related factor 2 (Homo sapiens) (UniProt Q14145+Q16236)
Assay: disruptors of Keap1 binding to Nrf2 peptide – biochemical, fluorescence polarization, cherry-picked samples, dose response (AID 588683);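 further: Kelch domain of Keap1 binding a fluorescein-labelled 9mer Nrf2 peptide; more negative means stronger inhibition of peptide binding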
Settings: plate reader; series mostly up to 26 µM

Chain of Kelch-like ECH-associated protein 1 (Homo sapiens) + Nuclear factor erythroid 2-related factor 2 (Homo sapiens) (Q14145 whole entry, looked up, the tested form may be a part): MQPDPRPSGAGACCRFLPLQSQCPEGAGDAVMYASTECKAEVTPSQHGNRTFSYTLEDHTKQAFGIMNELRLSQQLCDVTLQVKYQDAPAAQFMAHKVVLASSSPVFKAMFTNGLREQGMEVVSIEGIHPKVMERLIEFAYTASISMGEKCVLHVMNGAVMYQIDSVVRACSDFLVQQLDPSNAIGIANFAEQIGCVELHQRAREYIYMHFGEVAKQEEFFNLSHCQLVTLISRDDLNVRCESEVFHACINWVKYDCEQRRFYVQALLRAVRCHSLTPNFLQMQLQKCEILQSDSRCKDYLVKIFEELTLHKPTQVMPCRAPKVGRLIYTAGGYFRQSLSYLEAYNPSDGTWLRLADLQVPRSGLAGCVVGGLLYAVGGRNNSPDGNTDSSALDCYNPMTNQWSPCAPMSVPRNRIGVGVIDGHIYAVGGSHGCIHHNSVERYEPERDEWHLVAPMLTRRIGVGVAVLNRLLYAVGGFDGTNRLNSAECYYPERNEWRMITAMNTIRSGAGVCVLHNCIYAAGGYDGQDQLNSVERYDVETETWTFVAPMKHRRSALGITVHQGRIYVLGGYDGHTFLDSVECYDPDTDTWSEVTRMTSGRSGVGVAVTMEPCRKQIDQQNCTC
Chain of Kelch-like ECH-associated protein 1 (Homo sapiens) + Nuclear factor erythroid 2-related factor 2 (Homo sapiens) (Q16236 whole entry, looked up, the tested form may be a part): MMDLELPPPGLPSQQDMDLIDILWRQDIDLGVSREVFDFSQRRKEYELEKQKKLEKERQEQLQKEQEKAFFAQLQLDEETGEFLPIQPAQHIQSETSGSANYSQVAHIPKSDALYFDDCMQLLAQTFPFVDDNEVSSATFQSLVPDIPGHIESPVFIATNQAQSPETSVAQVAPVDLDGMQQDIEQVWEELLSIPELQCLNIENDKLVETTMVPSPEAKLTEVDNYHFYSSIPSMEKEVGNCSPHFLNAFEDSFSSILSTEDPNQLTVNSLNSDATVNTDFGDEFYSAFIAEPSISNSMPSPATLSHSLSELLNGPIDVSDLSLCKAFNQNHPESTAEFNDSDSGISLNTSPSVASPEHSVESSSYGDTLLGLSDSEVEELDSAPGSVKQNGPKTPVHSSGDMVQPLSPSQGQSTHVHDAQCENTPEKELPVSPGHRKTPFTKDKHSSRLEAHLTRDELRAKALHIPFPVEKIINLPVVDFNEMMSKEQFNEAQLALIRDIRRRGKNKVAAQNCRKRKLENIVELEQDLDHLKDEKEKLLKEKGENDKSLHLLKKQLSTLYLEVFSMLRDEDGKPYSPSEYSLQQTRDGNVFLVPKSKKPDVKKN

outcome, inactive:
CCOC(=O)c1c(C)oc2c1c(C=NCCO)c(O)c1ccccc12
CCc1cc(C(=O)c2ccc(OC)cc2)c(N)s1
C=CCn1c(=O)/c(=C\c2ccsc2)s/c1=C(/C#N)C(=O)NCCN1CCOCC1
CCC1OC2(C)OC(=N)C1(C#N)C(C#N)(C#N)C2c1ccccc1 (stereo not drawn)
CCCc1nc2oc3cc(OC)ccc3c(=O)c2c(=O)n1Cc1ccco1
CCCCN1C(=O)/C(=C2/Sc3ccccc3N2C)S/C1=N\c1ncn[nH]1
N#CCCN(CCC#N)C(=O)C1c2ccccc2Oc2ccccc21
Cc1cc(C)c2nc3sc(C(=O)N4CCOCC4)c(N)c3cc2c1
CCCN(CCC)C(=O)C1c2ccccc2Oc2ccccc21
O=C1c2ccccc2-c2onc3ccc(N4CCCC4)c1c23
O=C(NCCOCc1ccc(Cl)cc1)c1ncn[nH]1
O=C(O)c1cc(N2N=C(C(F)(F)F)/C(=C/C=C/c3ccco3)C2=O)ccc1Cl
Cc1nn(-c2ccccc2Cl)c(Cl)c1/C=N/Nc1nc2ccccc2s1
O=C1c2cccc3c(N4CCCCC4)ccc(c23)C(=O)N1c1cccc(O)c1
CC1CCN(C(=O)Cn2cc(C(F)(F)F)ccc2=O)c2ccccc2S1 (stereo not drawn)
CNC(=O)C1CC(=O)N(c2ccc(OCC(=O)Nc3ccc(F)cc3)cc2)C1 (stereo not drawn)
O=C(NC1(O)C(=O)c2ccccc2C1=O)c1c(Cl)cccc1Cl
CCOC(=O)c1c(C)[nH]c(C(=O)COC(=O)c2cccnc2Cl)c1C
CN(C)CCNC(=O)c1c(NC(=O)c2ccccc2)sc2c1CCCC2
O=C(NCc1ccc(Cl)cc1)c1cc(=O)[nH]c2ccccc12
CCCCN(C(=O)CC1CCCCC1)c1c(N)n(CC(C)C)c(=O)[nH]c1=O
Cc1cnc(NC(=O)Cc2ccc(S(=O)(=O)N3CCOCC3)s2)s1
CCC1OC23CCCCC2C(C#N)(C(=N)O3)C1(C#N)C#N (stereo not drawn)
CCN1CCN(S(=O)(=O)c2ccc(Cl)c(C(=O)NC3CCC(C)CC3)c2)CC1 (stereo not drawn)
CC(C)C(C(=O)O)N1C(=O)/C(=C/C=C/c2ccco2)SC1=S (stereo not drawn)
CCOCCCn1c(=NC(=O)c2cccs2)c(C#N)cc2c(=O)n3cccc(C)c3nc21
CC1(C)CC(=O)C2=C(C1)OC(N)=C(C#N)[C@@H]2c1ccccc1[N+](=O)[O-]
Cc1cccc(C)c1NC(=O)CSc1nnc(-c2ccco2)c(-c2ccco2)n1
CCCCC1OC2(C)OC(=N)C1(C#N)C(C#N)(C#N)C2c1ccccc1 (stereo not drawn)
O=C(COC(=O)c1cccnc1Cl)Nc1ccc(N2CCCCC2)cc1
CC(=O)N1CCN(S(=O)(=O)c2cccc(C(=O)NNC(=O)c3ccc(Br)cc3)c2)CC1
CC(OC(=O)c1ccc([N+](=O)[O-])o1)C(=O)NC1CCCCC1C (stereo not drawn)
CCN1CC=C2C(C1)C(c1ccc(Cl)s1)C(C#N)=C(N)C2(C#N)C#N (stereo not drawn)
CCC(C(=O)NC1C(=O)N2C(C(=O)O)=C(CSc3nnc(C)s3)CSC12)c1ccccc1 (stereo not drawn)
O=C(CSc1nc2ccccc2c(=O)n1CCCN1CCOCC1)Nc1ccccc1OC(F)F
CN(C)c1ccc2cc(S(=O)(=O)O)cc(O)c2c1
O=C(COC(=O)c1ccncc1)Nc1cccc2ccccc12
CN(C)CCN(C)Cc1c2ccccc2c(CN(C)CCN(C)C)c2ccccc12
